SMILES strings stand for the structures. The panel holds about 83,000 compounds, 20% with a hit somewhere; the sample as a whole holds those more often.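 Percent growth is the endpoint: 0 to 100 indicates growth inhibition (40 means 60% inhibition), 0 means no net growth, and negative values indicate cell death.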 A number with no mark means an inactive call. The source made the active and inactive calls. The calls were made as follows: active = growth percent below 10; inactive = the rest.

The values that follow come from PubChem BioAssay (NCI).

Test in all cases: NCI-60 one-dose screen, 48 h (100 = growth as untreated, 0 = no growth, -100 = all killed)
In one test the test system is SR leukemia. The conditions noted are these: 10 µM unless noted.
The next test concerns RPMI-8226 leukemia. The conditions noted are these: 10 µM unless noted.
The next test concerns OVCAR-8 ovarian. The conditions noted are these: 10 µM unless noted.
The subject of another test is OVCAR-5 ovarian. The conditions noted are these: 10 µM unless noted.
The test system of another test is OVCAR-4 ovarian. The conditions noted are these: 10 µM unless noted.
In the next test the test system is SK-OV-3 ovarian. The conditions noted are these: 10 µM unless noted.
A further test deals with IGROV1 ovarian. The conditions noted are these: 10 µM unless noted.
The test system of the next test is OVCAR-3 ovarian. The conditions noted are these: 10 µM unless noted.
In the next test the test system is NCI/ADR-RES ovarian. The conditions noted are these: 10 µM unless noted.
The subject of another test is T-47D breast. The conditions noted are these: 10 µM unless noted.
For the next test, the system named is BT-549 breast. The conditions noted are these: 10 µM unless noted.
In a further test the test system is MDA-MB-435 melanoma. The conditions noted are these: 10 µM unless noted.
In a further test the test system is SW-620 colon. The conditions noted are these: 10 µM unless noted.
The next test deals with MCF7 breast. The conditions noted are these: 10 µM unless noted.
For the next test, the system named is HCT-116 colon. The conditions noted are these: 10 µM unless noted.
Another test relates to HCC-2998 colon. The conditions noted are these: 10 µM.
For a further test, the system named is KM12 colon. The conditions noted are these: 10 µM unless noted.

With `Cc1cc([C@@H](C)Nc2ccccc2C(=O)O)c2nc(N3CCOCC3)cc(=O)n2c1`, the growth in the test with SR leukemia is 25%; in the test on RPMI-8226 leukemia, 71.8%; with OVCAR-8 ovarian, 45.6%; with OVCAR-5 ovarian, 51.8%; in the test on OVCAR-4 ovarian, 77.3%; in the test on SK-OV-3 ovarian, -13.2% (active). In addition, the growth is -4.69% (active) with IGROV1 ovarian; 31.1% in the test on OVCAR-3 ovarian; 58.1% in the test on NCI/ADR-RES ovarian; -27.6% (active) with T-47D breast; 22.3% with BT-549 breast; 58% with MDA-MB-435 melanoma. The growth in the test on SW-620 colon is 35%; in the test on MCF7 breast, 16.4%; in the test on HCT-116 colon it was 23%; in the test on HCC-2998 colon it was 60.1%; in the test on KM12 colon it was 57%.

For `CC[C@H](CO)Nc1nc(NCc2ccccc2)c2ncn(C(C)C)c2n1`, the growth was 7.1% (active) in the test on SR leukemia; 85.5% in the test on RPMI-8226 leukemia; 63.8% with OVCAR-8 ovarian; 50.9% in the test with OVCAR-5 ovarian; 73.2% in the test with OVCAR-4 ovarian; 102% in the test on SK-OV-3 ovarian. The growth in the test with IGROV1 ovarian was 49%; in the test on OVCAR-3 ovarian it was 65.2%; in the test on NCI/ADR-RES ovarian, 71.4%; in the test with T-47D breast, 48.4%; in the test on BT-549 breast, 78.1%; in the test on MDA-MB-435 melanoma it was 83.6%. In addition, the growth is 69.3% with SW-620 colon; 31.5% in the test on MCF7 breast; 30.1% in the test with HCT-116 colon; 74.5% in the test with HCC-2998 colon; 47.6% with KM12 colon.

On to `CNC(=O)c1cccc2cc(Oc3ccnc4cc(OCC5(N)CC5)c(OC)cc34)ccc12`, for which the growth with SR leukemia is 27.6%; with RPMI-8226 leukemia, 81.7%; in the test with OVCAR-8 ovarian, 48.9%; with OVCAR-5 ovarian, 65.3%; in the test with OVCAR-4 ovarian, 49.4%; with SK-OV-3 ovarian it was 69.8%. The growth in the test on IGROV1 ovarian is 39.5%; in the test with OVCAR-3 ovarian, 61.4%; in the test with NCI/ADR-RES ovarian it was 76%; in the test with T-47D breast, 92.2%; with BT-549 breast, 59.7%; with MDA-MB-435 melanoma, 24.1%. For the same molecule, the growth in the test with SW-620 colon was 46.9%; in the test with MCF7 breast, 49.1%; in the test on HCT-116 colon, 33.2%; with HCC-2998 colon, 92%; with KM12 colon, 45.9%.

Regarding `C/C(=C(/c1ccc(Cl)cc1)c1ccc(OCCN2CCCC2)cc1)c1ccccc1`, the growth was 7.27% (active) with SR leukemia; 42.8% in the test with RPMI-8226 leukemia; 88.1% in the test on OVCAR-8 ovarian; 64.7% in the test on OVCAR-5 ovarian; 91.7% in the test with OVCAR-4 ovarian; 121% in the test on SK-OV-3 ovarian. Also, the growth in the test on IGROV1 ovarian is 65.9%; with OVCAR-3 ovarian, 91.8%; in the test on NCI/ADR-RES ovarian, 77.6%; with T-47D breast it was 72.4%; with BT-549 breast, 73.4%; in the test on MDA-MB-435 melanoma, 55.1%. Further, the growth in the test on SW-620 colon is 51.4%; with MCF7 breast, 33.8%; in the test with HCT-116 colon, 47.4%; in the test on HCC-2998 colon it was 84.7%; with KM12 colon, 25.6%.

`CN[C@@H]1C[C@H]2O[C@@](C)([C@@H]1OC)n1c3ccccc3c3c4c(c5c6ccccc6n2c5c31)C(=O)N[C@H]4O`: the growth with SR leukemia was 1.68% (active); with RPMI-8226 leukemia, -46.2% (active); with OVCAR-8 ovarian it was -36.7% (active); in the test with OVCAR-5 ovarian it was -2.9% (active); in the test on OVCAR-4 ovarian it was 16%; with SK-OV-3 ovarian it was -68.5% (active). For the same molecule, the growth is 0.929% (active) in the test on IGROV1 ovarian; -31.6% (active) in the test with OVCAR-3 ovarian; -39.1% (active) in the test with NCI/ADR-RES ovarian; -49.2% (active) in the test with T-47D breast; -88.5% (active) in the test with BT-549 breast; -79.4% (active) in the test with MDA-MB-435 melanoma. The growth is -6.96% (active) in the test on SW-620 colon; -46.8% (active) in the test with MCF7 breast; -49.3% (active) in the test on HCT-116 colon; -74.5% (active) in the test with HCC-2998 colon; -59.8% (active) in the test on KM12 colon.

On to `C/C(=C(/c1ccc(Cl)cc1)c1ccc(OCCN2CCCCCC2)cc1)c1ccccc1`, for which the growth was 18% in the test on SR leukemia; 70.2% with RPMI-8226 leukemia; 89% with OVCAR-8 ovarian; 69.6% in the test with OVCAR-5 ovarian; 73.5% with OVCAR-4 ovarian; 113% with SK-OV-3 ovarian. In addition, the growth with IGROV1 ovarian is 74.1%; in the test with OVCAR-3 ovarian, 89.6%; in the test with NCI/ADR-RES ovarian, 90%; in the test on T-47D breast it was 71.1%; in the test with BT-549 breast, 84.4%; with MDA-MB-435 melanoma, 92.6%. In addition, the growth in the test on SW-620 colon was 54%; with MCF7 breast it was 76%; in the test with HCT-116 colon, 50%; with HCC-2998 colon, 93.8%; with KM12 colon it was 30.7%.

For the molecule `C[C@]12O[C@H](C[C@]1(O)CO)n1c3ccccc3c3c4c(c5c6ccccc6n2c5c31)CNC4=O`, the growth was -14.4% (active) with SR leukemia; -41.3% (active) in the test on RPMI-8226 leukemia; -32.5% (active) in the test with OVCAR-8 ovarian; 4.92% (active) in the test with OVCAR-5 ovarian; -23% (active) in the test on OVCAR-4 ovarian; -46.3% (active) in the test on SK-OV-3 ovarian. Further, the growth with IGROV1 ovarian is -26.3% (active); in the test with OVCAR-3 ovarian, 0.931% (active); in the test on NCI/ADR-RES ovarian it was -38.1% (active); in the test on T-47D breast, -24.4% (active); in the test on BT-549 breast, -68.5% (active); with MDA-MB-435 melanoma it was -80.1% (active). Further, the growth is 3.8% (active) in the test with SW-620 colon; -55.2% (active) with MCF7 breast; 0.7% (active) in the test with HCT-116 colon; -49.6% (active) with HCC-2998 colon; -18.5% (active) in the test on KM12 colon.

With `Cc1nc(Nc2n[nH]c3c2CN(C(=O)N[C@H](CN(C)C)c2ccccc2)C3(C)C)c2sccc2n1`, the growth in the test on SR leukemia was -12.1% (active); in the test with RPMI-8226 leukemia, -35.2% (active); in the test with OVCAR-8 ovarian it was -26.3% (active); in the test with OVCAR-5 ovarian, -2.55% (active); with OVCAR-4 ovarian, -12% (active); in the test with SK-OV-3 ovarian, -26.8% (active). The growth was -17.9% (active) with IGROV1 ovarian; 8.31% (active) with OVCAR-3 ovarian; 40.3% in the test on NCI/ADR-RES ovarian; -25.2% (active) in the test on T-47D breast; -42.5% (active) in the test with BT-549 breast; -66.2% (active) in the test with MDA-MB-435 melanoma. The growth in the test with SW-620 colon was 1.22% (active); in the test on MCF7 breast, -3.74% (active); with HCT-116 colon it was -9.97% (active); in the test on HCC-2998 colon, -55.1% (active); with KM12 colon it was -12.7% (active).

Turning to `Cc1c(CN2CCN(C(=O)[C@H](C)O)CC2)sc2c(N3CCOCC3)nc(-c3cnc(N)nc3)nc12`, the growth in the test on SR leukemia was -3.28% (active); in the test on RPMI-8226 leukemia, 1.84% (active); in the test on OVCAR-8 ovarian, -4.51% (active); in the test with OVCAR-5 ovarian, -11.6% (active); in the test with OVCAR-4 ovarian, -9.47% (active); in the test with SK-OV-3 ovarian, -39.1% (active). Further, the growth with IGROV1 ovarian was -50.1% (active); in the test with OVCAR-3 ovarian, 3.12% (active); in the test with NCI/ADR-RES ovarian, 7% (active); in the test with T-47D breast it was -38% (active); in the test on BT-549 breast, -3.06% (active); with MDA-MB-435 melanoma it was -9.11% (active). For the same molecule, the growth is 7.94% (active) in the test with SW-620 colon; 1.68% (active) with MCF7 breast; 5.47% (active) in the test with HCT-116 colon; 0.359% (active) in the test with HCC-2998 colon; 6.74% (active) in the test with KM12 colon.
